Measured values taken from PubChem BioAssay (NCI).
Compounds without any hit were thinned out: in the full panel of roughly 83,000, 20% have a hit.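 96-well plates, one dose, 48 hours. Percent growth reported; active if below 10.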 A number with no mark means an inactive call. The source made the active and inactive calls.

What was measured:
Assay in all cases: NCI-60 one-dose screen, 48 h (100 = growth as untreated, 0 = no growth, -100 = all killed)
Conditions in all cases: 10 µM
HT29 colon = system: HT29 colon
SNB-75 CNS = system: SNB-75 CNS
SNB-19 CNS = system: SNB-19 CNS
U251 CNS = system: U251 CNS
PC-3 prostate = system: PC-3 prostate
SK-MEL-5 melanoma = system: SK-MEL-5 melanoma
UACC-62 melanoma = system: UACC-62 melanoma
LOX IMVI melanoma = system: LOX IMVI melanoma
SK-MEL-28 melanoma = system: SK-MEL-28 melanoma

SMILES | growth (HT29 colon) | growth (SNB-75 CNS) | growth (SNB-19 CNS) | growth (U251 CNS) | growth (PC-3 prostate) | growth (SK-MEL-5 melanoma) | growth (UACC-62 melanoma) | growth (LOX IMVI melanoma) | growth (SK-MEL-28 melanoma)
Cc1cc(N(CCCNc2ccnc3cc(Cl)ccc23)Cc2cccs2)nc(Cl)n1 | 7.06% (active) | 49.2% | 76.1% | 40% | 40.4% | -14.9% (active) | 47.5% | 8.99% (active) | 81.5%
COc1ccc(/C(=C2/O[C@@H]([C@H]3COC(C)(C)O3)[C@H]3OC(C)(C)O[C@@H]23)c2cc(OC)c(OC)c(OC)c2)cc1O | 113% | 24.3% | 27.6% | 61.2% | 29.4% | 61.8% | 82.9% | 47.6% | –
CN(C)Cc1cn(-c2ncc(-c3ccc(C(F)(F)F)cc3)c(NC3CCCCCC3)n2)nn1 | 31% | 72.9% | 92.1% | 73.3% | 77.5% | 80.6% | 97.6% | 95.7% | 97.4%
COc1ccc(-c2nn(-c3cccc(NC(=O)c4ccc5c(c4)OCCO5)c3)cc2-c2ccncc2)cc1Cl | 0.486% (active) | 2.6% (active) | 70.8% | -9.64% (active) | 10.4% | 20% | 34.1% | 29.9% | 38.3%
COc1ccc(-c2nc(-c3nc4ccc(Cl)cc4[nH]3)c3ccccn23)cc1 | 34.7% | -89.4% (active) | 20.3% | 7.5% (active) | 55.9% | 50.7% | 82.5% | 30.4% | 12%
COc1ccc(/C=C/C(C)=N/OCC(=O)O)cc1 | 105% | 100% | 103% | 95.2% | 94.4% | 101% | 113% | 96.9% | 114%
CCOC(=O)C(NC(=O)C(Cl)Cl)C(O)c1ccccc1 (stereo not given) | 107% | 91.3% | 101% | 101% | -0.104% (active) | 91.4% | 94.2% | 99.9% | 144%
COc1ccc2c(c1)N(CCO)C1=C(C(=O)OC1)C2c1ccc(OC)c(OC)c1 (stereo not given) | 9.84% (active) | 16.2% | 53.2% | 34.5% | 38% | 16.9% | 27.3% | 38.2% | 61.6%
O=C(CNC(=O)OCc1ccccc1)NCC(=O)Oc1ccc([N+](=O)[O-])cc1 | 98.7% | 109% | 111% | 11.8% | 89.8% | 98.1% | 107% | 87.6% | 104%
CCN1CCCC1CNC(=O)c1ncc(-c2ccc(C(F)(F)F)cc2)c(NC2CCCCCC2)n1 (stereo not given) | 11.7% | 74.3% | 85.2% | 52.7% | 58.4% | 45.2% | 78.3% | 87.1% | 81.5%
O=[N+]([O-])c1ccc(Oc2cccnc2)c([N+](=O)[O-])c1 | -4.49% (active) | 87.7% | 106% | 85.7% | 83.1% | 79.1% | 84.5% | 24.1% | 97.6%
CC(C)N(CCNc1nc(C(Cl)(Cl)Cl)nc2cc(Cl)ccc12)C(C)C | -32.9% (active) | 8.33% (active) | 22.9% | -61.5% (active) | -5.1% (active) | -97% (active) | -62.2% (active) | -80.2% (active) | -80.9% (active)
Nc1ncnc2[nH]c(=O)[nH]c12 | 105% | 84.6% | 97.5% | 97.8% | 201% | 100% | 92.3% | 95.2% | 107%
Clc1ccc(Nc2ccnc(NCCCNc3ccnc4cc(Cl)ccc34)n2)cc1 | -69.3% (active) | -89.2% (active) | 4.15% (active) | -93.2% (active) | -27.5% (active) | -100% (active) | -90.5% (active) | -77.5% (active) | -92.1% (active)
